According to ChEMBL document CHEMBL3988442, “University of Dundee, Small-Polar-MMV Screening Library” (2021):
For some of these results: Potency and affinity values are given separately.

Assays:
Design in all cases: scale not given: direction of the effect not stated beside the values
[1] = target: Protein translocase subunit SecA (Escherichia coli (strain K12)) (UniProt P10408); experiment: Assay to Identify E. coli SecA ATPase Inhibitors; assay type: functional; conditions: 30 µM
[2] = target: T1, Ubiquitin-activating enzyme e1, putative (Leishmania donovani (strain BPK282A1)) (UniProt E9BSI1); experiment: Leishmania donovani Ubiquitin Activating Enzyme (LdE1); assay type: functional; conditions: 30 µM
T1 sequence (whole entry): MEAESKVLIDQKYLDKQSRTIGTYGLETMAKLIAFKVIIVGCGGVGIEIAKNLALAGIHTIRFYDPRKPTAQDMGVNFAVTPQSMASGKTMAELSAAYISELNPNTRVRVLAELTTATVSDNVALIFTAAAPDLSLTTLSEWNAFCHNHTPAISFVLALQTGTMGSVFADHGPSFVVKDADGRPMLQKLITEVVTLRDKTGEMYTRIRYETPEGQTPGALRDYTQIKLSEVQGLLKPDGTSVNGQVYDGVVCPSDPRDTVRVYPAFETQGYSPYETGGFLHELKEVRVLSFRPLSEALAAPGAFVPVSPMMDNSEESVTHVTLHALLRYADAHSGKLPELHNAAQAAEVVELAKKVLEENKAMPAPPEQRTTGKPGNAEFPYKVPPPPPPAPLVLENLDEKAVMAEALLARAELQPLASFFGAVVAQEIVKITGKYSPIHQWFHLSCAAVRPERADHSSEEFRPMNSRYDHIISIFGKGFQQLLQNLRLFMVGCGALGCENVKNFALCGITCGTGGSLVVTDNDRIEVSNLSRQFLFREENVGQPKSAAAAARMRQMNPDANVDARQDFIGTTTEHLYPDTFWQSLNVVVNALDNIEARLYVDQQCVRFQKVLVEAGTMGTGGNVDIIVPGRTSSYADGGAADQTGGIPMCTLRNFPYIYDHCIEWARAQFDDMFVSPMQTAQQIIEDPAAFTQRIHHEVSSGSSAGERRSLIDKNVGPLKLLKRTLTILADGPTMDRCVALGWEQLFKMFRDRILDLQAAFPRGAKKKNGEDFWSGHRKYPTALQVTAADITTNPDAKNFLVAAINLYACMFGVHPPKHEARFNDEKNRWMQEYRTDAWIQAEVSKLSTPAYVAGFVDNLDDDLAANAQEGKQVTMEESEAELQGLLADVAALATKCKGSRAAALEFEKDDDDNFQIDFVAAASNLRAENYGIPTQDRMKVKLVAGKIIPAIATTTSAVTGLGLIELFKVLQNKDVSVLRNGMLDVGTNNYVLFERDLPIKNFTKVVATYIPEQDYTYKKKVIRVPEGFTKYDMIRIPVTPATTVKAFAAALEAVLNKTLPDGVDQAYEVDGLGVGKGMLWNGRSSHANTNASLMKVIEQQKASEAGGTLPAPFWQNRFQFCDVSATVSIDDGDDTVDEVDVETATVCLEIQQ

[3] = target: AMP-activated protein kinase, AMPK (Homo sapiens) (UniProt P54646+O43741+P54619+Q9UGJ0+Q9Y478+Q13131+Q9UGI9); experiment: AMP-dependent Kinase enzyme assay. An in vitro enzyme assay that detects ADP turnover that is directly proportional to AMPK activity. This uses naive AMPK that is activated during the assay with MK-8722; assay type: functional; conditions: 30 µM
[4] = target: Sialic acid-binding Ig-like lectin 9 (Homo sapiens) (UniProt Q9Y336); experiment: Hs-Siglec9 ALPHAscreen SOP 20170721; conditions: 10 µM
Chain of Sialic acid-binding Ig-like lectin 9 (Homo sapiens) (Q9Y336 whole entry): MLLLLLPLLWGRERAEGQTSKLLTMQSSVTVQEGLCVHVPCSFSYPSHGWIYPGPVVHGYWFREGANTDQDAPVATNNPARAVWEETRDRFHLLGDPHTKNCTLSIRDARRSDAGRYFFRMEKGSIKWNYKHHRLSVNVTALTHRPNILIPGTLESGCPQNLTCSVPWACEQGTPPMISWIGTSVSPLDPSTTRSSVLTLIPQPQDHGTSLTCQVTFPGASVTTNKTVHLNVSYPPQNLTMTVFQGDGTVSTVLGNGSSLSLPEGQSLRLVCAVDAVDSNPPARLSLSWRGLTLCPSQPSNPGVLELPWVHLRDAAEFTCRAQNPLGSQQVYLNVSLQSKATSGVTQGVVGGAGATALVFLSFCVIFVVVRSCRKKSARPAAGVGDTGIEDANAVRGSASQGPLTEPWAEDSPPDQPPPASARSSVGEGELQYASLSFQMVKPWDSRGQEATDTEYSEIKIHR

Trypanosoma cruzi = experiment: Trypanosoma cruzi phosphomannomutase and mannose-1-phosphate guanylyltransferase assay; assay type: functional; conditions: 10 µM
[5] = target: T2, Arginase-2, mitochondrial (Homo sapiens) (UniProt P78540); experiment: in vitro enzyme assay to detect the production of urea directly proportional to the activity of Arginase II; assay type: functional; conditions: 33.3 µM; further: in the data most compounds retested in dose-response had high values
T2 sequence (whole entry): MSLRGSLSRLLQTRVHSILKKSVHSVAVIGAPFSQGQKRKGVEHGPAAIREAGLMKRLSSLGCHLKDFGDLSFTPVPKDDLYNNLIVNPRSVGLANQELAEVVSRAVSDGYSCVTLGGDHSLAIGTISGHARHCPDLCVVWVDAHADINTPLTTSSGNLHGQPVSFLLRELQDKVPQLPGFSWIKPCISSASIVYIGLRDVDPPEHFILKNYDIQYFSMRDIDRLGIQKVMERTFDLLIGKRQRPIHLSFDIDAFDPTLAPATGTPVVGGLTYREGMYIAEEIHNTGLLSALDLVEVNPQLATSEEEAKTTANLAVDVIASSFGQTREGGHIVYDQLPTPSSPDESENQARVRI

[6] = target: T3, Proteasome subunit beta (Trypanosoma cruzi) (UniProt O96673); experiment: Trypanosoma cruzi proteasome chymotrypsin-like activity (TcProtChymo) assay.; further: in the data most compounds retested in dose-response had high values; assay type: functional; conditions: 9.37 µM
T3 sequence (whole entry): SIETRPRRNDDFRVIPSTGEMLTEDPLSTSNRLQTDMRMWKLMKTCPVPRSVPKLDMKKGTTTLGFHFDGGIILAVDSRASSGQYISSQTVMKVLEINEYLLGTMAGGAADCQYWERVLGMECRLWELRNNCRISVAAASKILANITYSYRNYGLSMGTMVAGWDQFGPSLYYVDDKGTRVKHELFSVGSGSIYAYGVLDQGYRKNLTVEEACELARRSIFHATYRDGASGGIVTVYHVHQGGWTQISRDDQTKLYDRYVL

Homo sapiens = species: Homo sapiens; experiment: To identify inhibition of the IFN signalling (Jak-Stat) pathway via expression of an eGFP reporter gene under the control of an IFN-stimulated response element (ISRE) containing MxA promoter.; assay type: functional; conditions: 30 µM
[7] = target: T4, Tyrosyl-tRNA synthetase, putative (Trypanosoma cruzi (strain CL Brener)) (UniProt Q4DSP6); experiment: Trypanosoma cruzi tyrosyl tRNA synthetase (TcYRS) _High Tyrosine SOP; assay type: functional; conditions: 30 µM; further: in the data most compounds retested in dose-response had high values
T4 sequence (whole entry): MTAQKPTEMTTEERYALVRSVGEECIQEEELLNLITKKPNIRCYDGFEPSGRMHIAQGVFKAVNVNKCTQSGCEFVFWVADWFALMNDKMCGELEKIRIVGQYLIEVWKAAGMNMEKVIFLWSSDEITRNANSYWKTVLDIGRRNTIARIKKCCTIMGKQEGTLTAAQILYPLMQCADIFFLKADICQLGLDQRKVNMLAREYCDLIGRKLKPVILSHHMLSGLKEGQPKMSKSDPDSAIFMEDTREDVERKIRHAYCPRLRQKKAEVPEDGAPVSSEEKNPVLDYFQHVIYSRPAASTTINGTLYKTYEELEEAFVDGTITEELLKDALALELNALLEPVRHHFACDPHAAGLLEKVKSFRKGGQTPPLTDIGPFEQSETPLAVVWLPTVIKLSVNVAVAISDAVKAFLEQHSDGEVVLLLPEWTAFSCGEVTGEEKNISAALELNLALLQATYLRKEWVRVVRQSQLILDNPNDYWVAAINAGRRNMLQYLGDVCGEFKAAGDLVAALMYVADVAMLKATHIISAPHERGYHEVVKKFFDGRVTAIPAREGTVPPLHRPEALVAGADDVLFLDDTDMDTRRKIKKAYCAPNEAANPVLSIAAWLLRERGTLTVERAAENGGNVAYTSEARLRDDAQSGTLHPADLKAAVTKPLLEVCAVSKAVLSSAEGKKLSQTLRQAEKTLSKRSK

[8] = target: T4, Tyrosyl-tRNA synthetase, putative (Trypanosoma cruzi (strain CL Brener)); experiment: Trypanosoma cruzi tyrosyl tRNA synthetase (TcYRS) SOP; assay type: functional; conditions: 30 µM
[9] = target: Chromo domain-containing protein 1 (Saccharomyces cerevisiae (strain ATCC 204508 / S288c) (Baker's yeast)) (UniProt P32657); experiment: ScCHD-1 Enzyme Inhibition Assay; assay type: functional; conditions: 30 µM; further: in the data most compounds retested in dose-response had high values
Chain of Chromo domain-containing protein 1 (Saccharomyces cerevisiae (strain ATCC 204508 / S288c) (Baker's yeast)) (P32657 whole entry, the tested form may be a part): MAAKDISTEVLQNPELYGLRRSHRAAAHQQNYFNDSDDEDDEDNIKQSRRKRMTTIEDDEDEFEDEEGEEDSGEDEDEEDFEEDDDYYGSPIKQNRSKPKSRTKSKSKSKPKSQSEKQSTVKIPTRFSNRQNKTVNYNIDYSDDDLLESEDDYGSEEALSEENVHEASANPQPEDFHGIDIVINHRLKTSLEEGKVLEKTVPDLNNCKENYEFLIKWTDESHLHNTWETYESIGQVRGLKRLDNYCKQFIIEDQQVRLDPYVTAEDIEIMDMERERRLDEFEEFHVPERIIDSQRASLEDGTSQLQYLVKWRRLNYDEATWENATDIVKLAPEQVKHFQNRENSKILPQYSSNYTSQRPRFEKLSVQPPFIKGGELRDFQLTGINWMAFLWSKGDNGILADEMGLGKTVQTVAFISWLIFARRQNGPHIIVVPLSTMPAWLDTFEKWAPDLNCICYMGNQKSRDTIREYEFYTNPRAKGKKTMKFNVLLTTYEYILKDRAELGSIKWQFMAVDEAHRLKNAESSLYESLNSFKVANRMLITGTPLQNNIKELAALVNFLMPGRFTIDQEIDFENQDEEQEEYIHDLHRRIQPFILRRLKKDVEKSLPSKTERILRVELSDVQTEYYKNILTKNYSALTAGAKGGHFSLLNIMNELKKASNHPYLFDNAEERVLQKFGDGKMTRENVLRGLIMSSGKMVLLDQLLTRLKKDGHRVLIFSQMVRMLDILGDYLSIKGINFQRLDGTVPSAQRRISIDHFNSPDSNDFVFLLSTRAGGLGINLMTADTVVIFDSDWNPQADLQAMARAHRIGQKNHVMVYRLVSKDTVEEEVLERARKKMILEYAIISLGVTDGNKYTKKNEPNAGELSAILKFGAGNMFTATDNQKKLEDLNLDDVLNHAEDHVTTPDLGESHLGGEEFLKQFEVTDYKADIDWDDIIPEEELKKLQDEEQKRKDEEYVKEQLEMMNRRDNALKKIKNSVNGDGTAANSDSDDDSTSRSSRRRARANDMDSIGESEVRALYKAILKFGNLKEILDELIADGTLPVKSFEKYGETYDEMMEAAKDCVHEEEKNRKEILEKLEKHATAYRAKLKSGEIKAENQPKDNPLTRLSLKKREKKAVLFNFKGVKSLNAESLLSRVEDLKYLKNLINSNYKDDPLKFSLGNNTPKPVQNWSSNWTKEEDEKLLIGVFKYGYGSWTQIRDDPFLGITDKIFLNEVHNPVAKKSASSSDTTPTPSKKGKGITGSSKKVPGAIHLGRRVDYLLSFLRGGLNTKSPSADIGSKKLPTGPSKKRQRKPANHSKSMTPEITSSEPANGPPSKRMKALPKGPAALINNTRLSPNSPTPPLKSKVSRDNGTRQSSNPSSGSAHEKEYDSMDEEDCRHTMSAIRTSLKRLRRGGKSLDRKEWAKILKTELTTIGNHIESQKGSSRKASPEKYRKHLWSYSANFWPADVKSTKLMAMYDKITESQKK

Chain of Protein translocase subunit SecA (Escherichia coli (strain K12)) (P10408 whole entry): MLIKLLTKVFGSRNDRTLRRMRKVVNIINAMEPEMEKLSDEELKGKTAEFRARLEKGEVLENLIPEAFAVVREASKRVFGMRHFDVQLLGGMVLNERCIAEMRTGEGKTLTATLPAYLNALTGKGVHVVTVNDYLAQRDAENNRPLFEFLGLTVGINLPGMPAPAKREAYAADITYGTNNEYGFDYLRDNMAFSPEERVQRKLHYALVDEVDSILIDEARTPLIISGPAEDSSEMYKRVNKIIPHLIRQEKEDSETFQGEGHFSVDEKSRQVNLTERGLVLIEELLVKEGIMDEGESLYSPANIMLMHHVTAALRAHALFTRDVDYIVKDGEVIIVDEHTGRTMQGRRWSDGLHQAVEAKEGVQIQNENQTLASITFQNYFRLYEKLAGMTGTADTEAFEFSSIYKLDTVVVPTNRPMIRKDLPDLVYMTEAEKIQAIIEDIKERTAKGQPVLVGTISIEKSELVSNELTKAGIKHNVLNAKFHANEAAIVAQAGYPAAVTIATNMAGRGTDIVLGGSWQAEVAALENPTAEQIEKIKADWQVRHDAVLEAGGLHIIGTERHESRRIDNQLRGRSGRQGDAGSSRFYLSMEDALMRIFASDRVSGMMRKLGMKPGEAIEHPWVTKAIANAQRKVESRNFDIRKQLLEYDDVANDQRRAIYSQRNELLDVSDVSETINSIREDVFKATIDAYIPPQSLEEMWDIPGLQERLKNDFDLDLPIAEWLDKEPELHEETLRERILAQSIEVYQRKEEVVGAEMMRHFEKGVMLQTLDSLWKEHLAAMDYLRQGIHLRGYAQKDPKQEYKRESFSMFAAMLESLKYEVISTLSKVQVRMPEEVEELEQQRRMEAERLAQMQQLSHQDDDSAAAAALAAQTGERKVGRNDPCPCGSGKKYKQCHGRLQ

Structure (SMILES) | Percent Effect [1] [%] | Percent Effect [2] [%] | Percent Effect [3] [%] | Percent Effect [4] [%] | Percent Effect (Trypanosoma cruzi) [%] | Percent Effect [5] [%] | Percent Effect [6] [%] | Percent Effect (Homo sapiens) [%] | Percent Effect [7] [%] | Percent Effect [8] [%] | Percent Effect [9] [%]
CCc1cccc(NS(=O)(=O)c2cc3c(c(C(=O)O)c2)OCCO3)c1 | -5.6 | 1.27 | -5.84 | 0.409 | -1.33 | -0.645 | 20.9 | -2.39 | -7.29 | -7.59 | -30.6
CCS(=O)(=O)Nc1ccn(Cc2cccc(Cl)c2)n1 | -6.93 | 0 | 0.628 | 6.52 | 2.85 | 1.38 | 9.48 | 13.7 | 6.45 | 13.6 | 120
CC(NC(=O)CNCCn1cccn1)c1ccc2c(c1)OCCO2 (stereo not given) | -2.65 | -7.79 | 0.13 | 7.51 | 5.62 | 1.07 | 7.6 | -0.448 | 8.74 | 9.76 | -7.52
Cn1cc(C2CCCN2C(=O)CCCOc2ccc(F)cc2F)cn1 (stereo not given) | -6.14 | 10.1 | 1.86 | 9.73 | -0.283 | 1.9 | -3.36 | -0.895 | 4.43 | 3.8 | -1.53
CCn1c(C(=O)N2CCN(C(=O)NC(C)C)CC2)cc2ccccc21 | -9.42 | 2.6 | 5.86 | -4.68 | -3.37 | 0.356 | 6.93 | 14.7 | 0 | 0 | -7.12
CN(CC1CCCO1)C1CCN(CCc2ccccn2)CC1 (stereo not given) | -1.45 | 0 | -5.1 | 7.51 | -1.95 | 0.924 | -0.898 | 7.31 | 3.96 | 1.22 | 8.88
CS(=O)(=O)NCc1cn2c(n1)CN(C(=O)c1ccc[nH]1)CC2 | -5.06 | 10.7 | 14.2 | 2.3 | -1.97 | 0.233 | 5.2 | 2.29 | 7.45 | 14.1 | -4.02
Cc1cc(NC(=O)CN(C)C2CCCN(c3cccnn3)C2)n(C)n1 (stereo not given) | -4.44 | 7.89 | -28.4 | 2.85 | 12.2 | -1.8 | 10.6 | -5.3 | 4.43 | 13.6 | 6.51
CCN1CC2(CC1=O)CN(C(=O)c1ccco1)CCN(C(=O)N(C)C)C2 (stereo not given) | -0.623 | 5.48 | -1.36 | 5.48 | -2.18 | -8.78 | 12.6 | 6.21 | 6.25 | 1.24 | -1.51
CN(Cc1ccsc1)C(=O)CN1CCCC1Cn1cccn1 (stereo not given) | -3.48 | -18.2 | 2.08 | -4.38 | 5 | -1.05 | 3.8 | -6.97 | 11.4 | 7.06 | 4.97
COCC1CC2(CCN(C(=O)c3ccc(OC)c(Cl)c3)CC2)CO1 (stereo not given) | 4.75 | 15.6 | -2.46 | -7.51 | -5.82 | 9.68 | 13.8 | 15.9 | -1.06 | 3.85 | -9.46
CS(=O)(=O)NCCCN1CCCC1c1ccccc1 (stereo not given) | -4.36 | 5.06 | -1.23 | 6.79 | 1.42 | 3.04 | 3.03 | -31.1 | 7.39 | 13.9 | -5.84
CN1CC(=O)N(c2ccccc2)CC12CCN(Cc1cccnc1)C2 (stereo not given) | -2.77 | 0 | 0.129 | 2.38 | -0.397 | 2 | 5.74 | 3.56 | 4.17 | 1.24 | 5.73
CC(C)C1CN(C(=O)c2ccc(N3CCCC3)nc2)CCS1 (stereo not given) | -4.92 | 2.6 | 0.107 | 2.6 | -0.492 | 0 | -1.17 | -12.6 | 4.3 | 6.17 | -1.7
O=C(NCCCO)C1CC(=O)N(c2n[nH]c3cccc(F)c23)C1 (stereo not given) | 0.204 | 17.3 | -5.17 | -2.48 | 1.57 | -12.2 | 10.5 | 2.36 | 5.29 | 15.4 | -14.8
CCn1cc(C(=O)NC2CCN(S(C)(=O)=O)CC2)c2ccccc21 | -3.22 | 16.2 | -3.16 | 22.3 | 4.01 | 0.248 | 5.41 | 6.18 | 2.15 | 16.1 | -6.57
OCCn1cc(CN2CCN(CCOc3ccccc3F)CC2)cn1 | -9.62 | 0 | 7.1 | 3.17 | -5.48 | 2.03 | 4.49 | 11.7 | -2.97 | -8.54 | 11.3
Cc1nc(C2CCCN2CC(=O)N2CCCc3ccccc32)no1 (stereo not given) | -2.99 | -13.2 | -3.99 | 5.27 | 6.77 | 3.45 | 0 | 6.64 | 4.41 | 4.88 | -4.73
CCOC(=O)C1CCN(Cc2csc(C(C)(C)C)n2)CC1 | 1.04 | 0 | 2.22 | 11 | -3.12 | 9.89 | -5.98 | 4.26 | 4.43 | -3.8 | -1.95
Cn1cccc1C(=O)N1CCn2cc(CNC(=O)CC3CC3)nc2C1 | -2.92 | 13.3 | 10.1 | -5.14 | 4.13 | -0.233 | 6.61 | 0.949 | 8.51 | 16.7 | -6.08
